Screening data as filed in PubChem.
Sampled rows, rich in hits. Any-hit rate of the full collection: about 19%.
CHX counter: counter-screen for Shiga toxin inhibitors: cycloheximide protein synthesis inhibition | hit rate 12% among 300,000 | max response, % | cell reporter, cycloheximide protein synthesis inhibition counterscreen; in the data active = max response mostly above about 13%, no sharp cut-off; inactive = mostly below about 14%; also: read at 38.3 µM for the half of the compounds with a filed dose
Pf growth 96h: inhibits malaria parasite growth, 96 h. Potency, µM (doses to about 28.7 µM), hits mostly inhibitors. P. falciparum luciferase reporter growth, 96 h. hit rate 6.9% among 320,000
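Plates of compound plus infected erythrocytes (2% hematocrit, 0.05% parasitemia final) incubate 96 hours, 37 C, 5% CO2. Detection reagent added; reduced luminescence from the parasites' luciferase reporter flags inhibition.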
Pf growth 48h: inhibits P. falciparum growth in the first generation, 48 h; P. falciparum luciferase growth in erythrocytes, 48 h; hit rate 5.9% among 310,000; AID 504832; Potency, µM (titrated, usually from 28.7 µM), hits mostly inhibitors
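Read-out is firefly luciferase luminescence from an integrated reporter in P. falciparum, so falling signal marks reduced parasite growth. Infected erythrocytes were at 2% hematocrit and 0.1% parasitemia (final) in Albumax-supplemented RPMI 1640.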
Shiga toxin inh: blocks Shiga toxin action in Vero cells; Vero cells, Shiga toxin protein synthesis inhibition reporter; inhibition, % at 38.7 µM; hit rate 9.2% among 290,000; AID 2315; in the data active = inhibition mostly above about 28%, no sharp cut-off; inactive = mostly below about 43%
MARV entry inh: inhibitors of Marburg virus binding or cell entry | Marburg virus pseudotyped entry inhibition, cell reporter | Potency, µM (top dose mostly 37.8 µM), hits mostly inhibitors | hit rate 1.8% among 300,000; calls by dose curve; tested in HEK293 cells
LASV entry inh: inhibitors of Lassa virus binding or cell entry. hit rate 1.2% among 300,000. Potency, µM (titrated, usually from 37.9 µM), usual class: inhibitors. Lassa virus pseudotype entry inhibition, cell reporter. AID 540256; calls by dose curve; tested in HEK293 cells; also: nearly all actives have a fitted effect of over 50% in size
Large screens that a line does not name were inactive. Unless noted, calls follow the shape of the dose curve; as a rule, active = well fitted inhibition curve with a large enough effect; inconclusive = small, poorly fitted or top-dose-only effect, or another doubt; inactive = no such curve, though single readings can be large or run the other way.

COC(=O)c1[nH]c2ccc(C)cc2c1NS(=O)(=O)c1ccc(F)cc1	Pf growth 48h inconclusive, MARV entry inh inconclusive, LASV entry inh inconclusive
CCN=C1S/C(=C\c2ccc(O)c(OCC)c2)C(=O)N1CC	Pf growth 96h inconclusive, MARV entry inh inconclusive, LASV entry inh 13µM
CC(=O)Nc1ccc(C2=NN(c3ccccc3)C(c3cccs3)C2)cc1 (configuration not stated)	CHX counter 70.3, Pf growth 96h inconclusive, Pf growth 48h inconclusive, Shiga toxin inh 87.9
COc1ccc(NS(=O)(=O)c2ccc(NC(=O)c3cnn4c(C(F)F)cc(-c5ccc(C)cc5)nc34)cc2)cc1	Pf growth 96h 0.83µM, Pf growth 48h inconclusive (no result: LASV entry inh)
COc1ccc(NC(=O)CN(C)C(=O)c2c(-c3c(F)cccc3Cl)noc2C)cc1	Pf growth 96h inconclusive, Pf growth 48h inconclusive (no result: CHX counter, Shiga toxin inh)
O=C(NC(NC(=S)N1CCOCC1)C(Cl)(Cl)Cl)c1cccc2ccccc12 (configuration not stated)	Pf growth 48h 2.94µM, MARV entry inh inconclusive
O=C(NC1=NCCS1)c1cccc(S(=O)(=O)N2CCc3ccccc32)c1	Pf growth 48h inconclusive
CC(NC(=O)c1ccc(Cl)c(S(=O)(=O)N2CCCCCC2)c1)c1cccnc1 (configuration not stated)	Pf growth 96h inconclusive, Pf growth 48h 12µM (no result: CHX counter, Shiga toxin inh, MARV entry inh, LASV entry inh)
COc1ccc(/C=N/NC(N)=S)cc1OC(=O)c1cccc2ccccc12	CHX counter 23, Pf growth 96h inconclusive, Pf growth 48h inconclusive, Shiga toxin inh 56, MARV entry inh inconclusive, LASV entry inh inconclusive
COc1ccc(C(CNC(=O)c2cccc(N(C)C)c2)N2CCCC2)cc1 (configuration not stated)	Pf growth 96h inconclusive, Pf growth 48h 10µM, MARV entry inh inconclusive
Cc1ccc(C(=O)Nc2ccc([N+](=O)[O-])cn2)o1	CHX counter 45, Shiga toxin inh 122
CCOC(=O)N1CCN(c2cc(=O)n(C)c(=O)n2C)CC1	none
Cc1cc(C(=O)COC(=O)CCC(=O)c2ccc3c(c2)OCCO3)c(C)n1Cc1ccco1	Pf growth 96h inconclusive
CCN(Cc1ccccc1)C(=O)CCNS(=O)(=O)c1ccc2c(c1)CC(C)N2C(C)=O (configuration not stated)	Pf growth 96h inconclusive (no result: MARV entry inh)
O=C(CSc1ccccc1C(=O)NCc1ccccc1)NC12CC3CC(CC(C3)C1)C2	Pf growth 96h inconclusive, Pf growth 48h inconclusive, MARV entry inh inconclusive, LASV entry inh 10µM
CC(Sc1nnnn1C)C(=O)Nc1ccccc1 (configuration not stated)	none
Cc1ccc(-n2cc(CN(C)Cc3ncc[nH]3)c(-c3cccc(C)c3)n2)cc1	Pf growth 48h 2.6µM, MARV entry inh inconclusive, LASV entry inh inconclusive
COc1ccc(C(=O)CSc2nnc(-c3cc4ccccc4cc3O)n2Cc2ccco2)cc1	Pf growth 48h 2.3µM, LASV entry inh inconclusive
CCN(CC(=O)NCc1cccs1)C(=O)CCC(=O)c1ccc(C)cc1	Pf growth 48h inconclusive (no result: CHX counter, Shiga toxin inh)
CC(NC(=O)COc1ccccc1-c1ccccc1)c1ccccc1 (configuration not stated)	Pf growth 96h inconclusive, Pf growth 48h inconclusive, MARV entry inh inconclusive, LASV entry inh 18µM
O=C(CCCn1c(=O)[nH]c2ccsc2c1=O)Nc1ccc(F)cc1	none (no result: MARV entry inh, LASV entry inh)
Cc1cc(C)cc(OCC(=O)O/N=C(\N)c2cccnc2)c1	CHX counter 16, Pf growth 48h inconclusive
O=C(Cn1ncc2c(=O)oc3ccccc3c21)Nc1cc(F)ccc1F	none (no result: CHX counter, Pf growth 96h, Pf growth 48h, Shiga toxin inh)
Cc1cccc(-c2nnc(SCc3cc(=O)[nH]c4ccccc34)n2C)c1	Pf growth 96h inconclusive, Pf growth 48h 13µM
O=C(NN1C(=O)C2C(c3ccccc3)C=CC(c3ccccc3)C2C1=O)c1ccccc1 (configuration not stated)	MARV entry inh inconclusive
CC(=O)Nc1ccc(S(=O)(=O)N[C@@H](C)C(=O)OCc2cc([N+](=O)[O-])cc3c2OCOC3)cc1	none (no result: MARV entry inh, LASV entry inh)
CC(=O)N1CC(=O)Nc2ccc(Cl)cc2C1c1ccccc1 (configuration not stated)	none
O=C(CSc1ccccc1)Nc1cccc(S(=O)(=O)N2CCCC2)c1	LASV entry inh inconclusive
CC1CN(C(=O)c2ccc(-c3cccc(C(F)(F)F)c3)o2)CC(C)O1 (configuration not stated)	Pf growth 96h inconclusive, Pf growth 48h 13.1µM (no result: CHX counter, Shiga toxin inh)
Cc1cc(-c2nnc(CCC(=O)N(C)C(C)c3cccs3)o2)no1 (configuration not stated)	CHX counter 48, Shiga toxin inh 77 (no result: MARV entry inh, LASV entry inh)
CCNS(=O)(=O)c1ccc(CCC(=O)Nc2ccc3c(c2)OCCO3)cc1	Pf growth 96h inconclusive, Pf growth 48h 9.3µM (no result: Shiga toxin inh, MARV entry inh, LASV entry inh)
COCCn1c(C)cc(C2=NNC(=NC(C)(C)C)SC2)c1C	Pf growth 96h inconclusive, Pf growth 48h 12µM
CCOc1ccc(-c2noc(-c3cccnc3)n2)cc1OC	CHX counter 15.0, Pf growth 96h 9.28µM
CC(C)(C)c1ccc(NC(=O)COC(=O)C2(C)CC2(Cl)Cl)cc1 (configuration not stated)	CHX counter 49, Shiga toxin inh 77 (no result: MARV entry inh, LASV entry inh)
CCOC(=O)N1CCN(CC(=O)c2ccc(O)cc2O)CC1	none (no result: MARV entry inh, LASV entry inh)
COc1ccccc1CCNC(=O)CCCn1nc(C)c2c(C)n(-c3ccc(C)cc3)nc2c1=O	Pf growth 96h inconclusive, Pf growth 48h inconclusive (no result: MARV entry inh, LASV entry inh)
Cc1ccc2[nH]c(=O)c(CN(Cc3nnnn3Cc3ccccc3)C3CCCC3)cc2c1	Pf growth 48h 13µM, MARV entry inh inconclusive, LASV entry inh inconclusive
CC1Cc2ccccc2N1C(=O)CSC1=NCCS1 (configuration not stated)	Pf growth 96h inconclusive, Pf growth 48h inconclusive, MARV entry inh inconclusive
COc1cc(/C=C2\C(=N)N3N=C(S(C)(=O)=O)SC3=NC2=O)ccc1OCCOc1ccccc1C	Pf growth 96h inconclusive, Pf growth 48h 10µM, MARV entry inh inconclusive
CC(=O)Nc1ccc(NC(=O)C(C)OC(=O)c2ccc3c(c2)OCCO3)cc1 (configuration not stated)	Pf growth 96h inconclusive (no result: MARV entry inh, LASV entry inh)
O=C(NC(=S)NCc1ccco1)c1ccc(Br)cc1	none
CCCNc1nc2nc3ccccn3c(=O)c2cc1C(=O)NCCN1CCOCC1	Pf growth 48h 15µM, MARV entry inh inconclusive
c1ccc(Cn2c[n+](Cc3ccccc3)c3ccccc32)cc1	Pf growth 96h 6.6µM, Pf growth 48h inconclusive (no result: MARV entry inh, LASV entry inh)
O=C(CSc1nnc(-c2ccc(F)cc2)o1)c1ccc2c(c1)OCCO2	CHX counter 18 (no result: Pf growth 96h)
COc1cccc(NC(=O)Cn2c(=O)n(-c3ccccc3)c(=O)c3c4c(sc32)CCCC4)c1	none (no result: CHX counter, Pf growth 96h, Pf growth 48h, Shiga toxin inh)
Cc1ccc2c(NC(=S)NC(=O)c3ccccc3)cccc2n1	LASV entry inh inconclusive
Cc1ccc(-n2nc(C(=O)O)c(C)c(C#N)c2=O)cc1Cl	Pf growth 96h inconclusive
O=C(COC(=O)/C=C/c1c(F)cccc1Cl)NCC1CCCO1 (configuration not stated)	none (no result: CHX counter, Shiga toxin inh)
CC1CCCCN1S(=O)(=O)c1ccc(C(=O)Nc2ccccc2-c2nc3ccccc3[nH]2)cc1 (configuration not stated)	Pf growth 96h inconclusive, Pf growth 48h 1.9µM, MARV entry inh inconclusive
